Rows were chosen to be rich in hits. Some 2.6% of all compounds tested hit in one or more screens of this group.
TSG101-PTAP inh – blocks PTAP binding to human TSG101, validation | AID 1347069 | 44,000 tested, under 10 active | Potency, µM (titrated, usually from 115 µM), hits mostly inhibitors | Fluorescence polarization, FITC-PTAP peptide/Tsg101, 20 min; also: potency is read from the fitted curve at half-maximal effect; 0% is about no effect
Target sequence (Q99816 whole entry, looked up): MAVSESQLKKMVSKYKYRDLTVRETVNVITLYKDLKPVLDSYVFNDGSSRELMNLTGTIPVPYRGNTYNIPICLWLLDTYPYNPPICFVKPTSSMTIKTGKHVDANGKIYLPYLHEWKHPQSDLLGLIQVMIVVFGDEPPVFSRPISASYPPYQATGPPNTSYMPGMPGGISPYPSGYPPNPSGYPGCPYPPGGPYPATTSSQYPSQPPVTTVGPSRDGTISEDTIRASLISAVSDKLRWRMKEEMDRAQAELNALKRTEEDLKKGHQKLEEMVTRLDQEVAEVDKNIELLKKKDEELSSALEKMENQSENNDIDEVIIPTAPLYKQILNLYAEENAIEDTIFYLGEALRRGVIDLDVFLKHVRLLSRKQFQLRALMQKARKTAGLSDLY
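Fluorescence polarization binding of Tsg101 binding domain (10 uM final) to FITC-labeled PTAP-motif peptide (50 nM final) in HEPES pH 7.5/NaCl/Tween 20/EDTA/TCEP buffer; 20 min at r.t. Actives by curve class, <25 µM, efficacy <60% inhibition.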
DRV1 agonist – activates human resolvin D1 receptor GPR32; CHO-K1 GPR32 beta-arrestin PathHunter luminescence, 90 min; zero percent set by DMSO-only wells; AID 1346428; activation, % at 76.9 µM; 48,000 compounds, 2.5% hits;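 active = activation of at least 60% and not above a set upper limit, about 1 call in 100 departs from these limits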; also: 0% is about no effect
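Engineered CHO-K1 line co-expressing GPR32-ProLink and EA-beta-arrestin. Compound treatment lasted 90 min at 37 °C. Luminescence was recorded after 1 h with substrate at ambient temperature, relative to DMSO basal wells.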
GALK inh – GALK (human) enzyme inhibition. P51570. Potency, µM (top dose mostly 57.5 µM), for inactives: at the top dose activity, negative = inhibition, most hits filed as inhibitors. 44,000 tested, under 10 active. recombinant GALK, Kinase-Glo ATP luminescence, 1 h. AID 1347072;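 also: plate controls were full GALK reaction for no effect and reaction lacking GALK for full effect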
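Human GALK (5 nM) was incubated with 35 uM ATP and 100 uM galactose in 20 mM HEPES pH 8.0 with MgCl2, NaCl, DTT and BSA for 1 h at room temperature. Remaining ATP was measured by Kinase-Glo Plus luminescence.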
B2AR arrestin ag – ADRB2 beta-arrestin recruitment; 44,000 tested, under 10 active; HTLA Tango cells, beta-arrestin recruitment, luciferase luminescence, 18 h; AID 1347077; Potency, µM (series often up to 46.1 µM), most hits filed as activators;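 also: potency is read from the fitted curve at half-maximal effect; 0% = DMSO and full agonism = EC100 isoproterenol or metaproterenol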
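Tango cells (recombinant beta2-AR, beta-arrestin, tTA-driven luciferase), 1500/well in DMEM 1% FBS, treated 18 h at 37 °C with compounds up to 46 µM; luciferin mix added, luminescence read after 15 min; %activity curves fitted and curve-classed.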
GALC G270D up – galactocerebrosidase G270D activity enhancement, cell-based; AID 1159614; P54803; 145M-Twi-hGALC-G270D cells (Twitcher mouse brain line with human GALC G270D), HMU-beta-Gal fluorescence, 48 h; Potency, µM (series often up to 57.5 µM), actives largely listed as activators; 45,000 compounds, 0.1% hits; also: potency is read from the fitted curve at half-maximal effect; 0% is about no effect; nearly all actives have a fitted effect of over 65% in size
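Live 145M-Twi cells (Twitcher mouse brain-derived, GALC-null) stably expressing human GALC-G270D, with a wild-type GALC line, were compound-treated. Residual GALC activity was then read as fluorescence from 0.1 mM final HMU-β-gal at pH 5.2; higher signal means activation.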
Numbers without * were called inactive; i = inactive; . = no result shown. Unless noted, calls follow the shape of the dose curve; as a rule, active = well fitted curve in the direction sought with a large enough effect; inconclusive = small, poorly fitted or top-dose-only effect, or another doubt; inactive = no such curve, though single readings can be large; an effect the other way counts as inactive or inconclusive.

SMILES | TSG101-PTAP inh | DRV1 agonist | GALK inh | B2AR arrestin ag | GALC G270D up
Cc1cc(C)cc(OCC(=O)Nc2ccc(Cl)cc2C(=O)c2ccccc2)c1 | i | -18 | 0% | i | i
COC(=O)c1ccc(NC(C)=O)cc1OC | . | -11 | . | . | i
CCC(COC(=O)c1cc(OC)c(OC)c(OC)c1)(c1ccccc1)N(C)C (centres undefined) | . | 97* | . | . | i
C[C@]12CCC(=O)C=C1CC[C@@H]1[C@H]3CC[C@](C)(O)[C@@]3(C)CC[C@@H]12 | . | 106* | . | . | i
C=CCC1=C(C)C(OC(=O)C2C(C=C(C)C)C2(C)C)CC1=O (centres undefined) | . | 74* | . | . | i
CC(C)(N)Cc1ccccc1Cl | . | 16 | . | . | i
C[C@]12CC[C@H]3[C@@H](CCC4=CC(=O)CC[C@@H]43)[C@@H]1CC[C@@H]2OC(=O)CCc1ccco1 | . | 119* | . | . | i
CC[N+]1(CC)CCC(OC(=O)C(O)(c2ccccc2)c2ccccc2)C1 (centres undefined) | . | -9 | . | . | i
C[C@]12Cc3nonc3C[C@@H]1CC[C@@H]1[C@@H]2CC[C@@]2(C)[C@H]1CC[C@]2(C)O | . | 65* | . | . | i
C[C@]12CCC(=O)C=C1CC[C@@H]1[C@@H]2CC[C@]2(C)C(=O)CC[C@@H]12 | . | 49 | . | . | i
Cc1cccc(CN2CC=C(c3noc(CCC(=O)Nc4ccc(C)c(F)c4)n3)CC2)c1 | i | 94* | 1% | i | i
Cc1cc(C)cc(OCC(=O)Nc2ccc(-c3nc4ccccc4s3)cc2)c1 | i | 72* | 2% | i | 40µM*
CC(C(O)c1ccccc1)N(C)C/C=C/c1ccccc1 (centres undefined) | . | 2 | . | . | i
CCC(C)C(C)(COC(N)=O)COC(N)=O (centres undefined) | . | 6 | . | . | i
COc1ccc(NC(=O)CCc2nc(C3=CCN(Cc4cccc(Cl)c4)CC3)no2)c(OC)c1 | i | 27 | 3% | i | i
Nc1c(C(=O)Nc2ccc(Cl)cc2)sc2nc3c(cc12)N1CCC3CC1 | i | 77* | -4% | i | 32µM*
C[C@]12CC[C@H](O)CC1=CC[C@@H]1[C@@H]2CC[C@]2(C)C(=O)CC[C@@H]12 | . | 73* | . | . | i
Fc1cc(Br)ccc1CBr | . | -11 | . | . | i
CC(Cc1ccccc1)N(C)Cc1ccco1 (centres undefined) | . | 2 | . | . | i
COc1ccc(NC(=O)CCc2nc(C3=CCN(Cc4cccc(Cl)c4)CC3)no2)cc1OC | i | 94* | -1% | i | i
FC(F)(F)c1cccc(C2=CCN(CCc3ccc4ccccc4c3)CC2)c1 | . | 100* | . | . | i
C[C@]12Cc3cn[nH]c3C[C@@H]1CC[C@@H]1[C@@H]2CC[C@@]2(C)[C@H]1CC[C@]2(C)O | . | -36 | . | . | i

Screening results: PubChem, National Center for Advancing Translational Sciences (NCATS)
